# According to paper PMC4336329 (PLoS ONE, 2015):
# Hit rate of the full screen: of about 310,000 compounds, about 2,200 (0.71%) showed an effect of 50% or more. Effects have a minus sign here. The full list was thinned out, with strong results kept by preference.
# Molecular target: human ether-à-go-go-related gene (hERG) potassium channel (human, UniProt Q12809)
# Test: primary screen, population patch clamp on CHO cells stably expressing hERG; higher = less effect of the substance
# human ether-à-go-go-related gene (hERG) potassium channel, sequence (Q12809 whole entry, looked up): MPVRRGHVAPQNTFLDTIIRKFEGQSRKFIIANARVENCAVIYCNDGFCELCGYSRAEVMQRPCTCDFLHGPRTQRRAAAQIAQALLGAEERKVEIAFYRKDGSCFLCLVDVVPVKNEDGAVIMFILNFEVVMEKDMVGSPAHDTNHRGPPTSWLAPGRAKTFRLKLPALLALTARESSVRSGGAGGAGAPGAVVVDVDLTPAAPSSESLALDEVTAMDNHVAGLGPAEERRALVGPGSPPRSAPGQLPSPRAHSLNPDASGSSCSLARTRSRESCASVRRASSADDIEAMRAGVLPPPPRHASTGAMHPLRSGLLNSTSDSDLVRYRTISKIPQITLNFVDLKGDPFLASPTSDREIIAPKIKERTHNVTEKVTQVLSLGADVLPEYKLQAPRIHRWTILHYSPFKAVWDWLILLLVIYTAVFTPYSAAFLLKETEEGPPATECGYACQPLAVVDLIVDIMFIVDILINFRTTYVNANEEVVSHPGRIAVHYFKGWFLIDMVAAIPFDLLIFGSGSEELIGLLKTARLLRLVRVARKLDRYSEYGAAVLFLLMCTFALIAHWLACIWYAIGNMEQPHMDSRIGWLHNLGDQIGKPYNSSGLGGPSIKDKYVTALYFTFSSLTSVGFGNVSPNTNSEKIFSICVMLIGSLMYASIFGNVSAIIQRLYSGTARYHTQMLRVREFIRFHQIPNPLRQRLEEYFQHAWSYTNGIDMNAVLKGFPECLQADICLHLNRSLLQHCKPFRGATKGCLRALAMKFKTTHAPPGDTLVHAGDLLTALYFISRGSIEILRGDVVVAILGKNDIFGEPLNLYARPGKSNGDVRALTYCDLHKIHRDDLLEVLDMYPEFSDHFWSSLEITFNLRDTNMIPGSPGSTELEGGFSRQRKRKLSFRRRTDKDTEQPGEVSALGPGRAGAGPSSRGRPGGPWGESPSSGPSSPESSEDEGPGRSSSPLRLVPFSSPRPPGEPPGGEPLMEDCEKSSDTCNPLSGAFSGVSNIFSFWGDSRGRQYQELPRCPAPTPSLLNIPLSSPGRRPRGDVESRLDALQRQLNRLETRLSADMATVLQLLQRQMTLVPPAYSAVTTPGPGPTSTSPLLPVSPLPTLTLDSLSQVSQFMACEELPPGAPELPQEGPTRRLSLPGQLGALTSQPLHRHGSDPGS
row,SMILES,"hERG current change (%, negative = inhibition) at 1uM [%]"
1,O=c1cc(CN2CCN(S(=O)(=O)/C=C/c3ccccc3)CC2)c2ccc(O)cc2o1,-29.8
2,CCOC(=O)C1(CCc2ccccc2)CCN(Cc2c(O)cccc2OC)CC1,-28.7
3,COc1cc(NC(=O)CSc2ncnc3scc(-c4ccccc4)c23)c(C(=O)O)cc1OC,11.2
4,Cc1cccc(CSc2ccc3nnc(-c4ccccn4)n3n2)c1,-58.9
5,Cc1ccc(-c2nn(-c3ccccc3)cc2/C=N/n2c(-c3cccs3)n[nH]c2=S)cc1,15
6,CC(=O)Nc1ccc(S(=O)(=O)NCC(=O)OCC(=O)N2CCc3ccccc32)cc1,2.85
7,O=C(c1ccc2c(c1)OCCO2)N1CCN(c2ccc([N+](=O)[O-])cc2)CC1,1.16
8,N#Cc1ccc(CN2CCN(C(=O)CCNS(=O)(=O)c3ccc(F)c(F)c3)CC2)cc1,-62.3
9,CC[C@@]12C(=O)N(c3cccc(Br)c3)C(=O)N1[C@H](c1ccc(Cl)cc1)[C@@H]1C(=O)N(C3CCCCC3)C(=O)[C@@H]12,6.83
10,COc1ccc(CN2CCN(CCCc3ccccc3)C(CCO)C2)c(O)c1 (stereo not drawn),-71.2
11,CCCCNC(=O)N1CCCN(c2ccc(C#N)cn2)CC1,-11.6
12,CC(C)C[C@@H](CO)NC(=O)CC[C@H](NC(=O)OC(C)(C)C)C(=O)N(Cc1ccccc1)Cc1ccccc1,16
13,O=C(CN1CCN(Cc2ccccc2)CC1)NC(=O)NC1CCCCC1,-16.1
14,COc1ccc(OC)c(NC(=O)c2cccc(N3C(=O)C4C5CCC(C5)C4C3=O)c2)c1 (stereo not drawn),2.22
15,Cc1scc(-c2n[nH]c(=S)n2C(C)c2ccccc2)c1C (stereo not drawn),8.59
16,Clc1ccc(Oc2ncnc3oc(-c4ccccc4)cc23)cc1,6.4
17,COc1ccc(C(=O)CN2CCN(S(=O)(=O)c3cccc([N+](=O)[O-])c3)CC2)cc1,-64.3
18,O=C(NCCCN1CCCC1=O)c1cccc(NS(=O)(=O)c2ccccc2)c1,13.4
19,CSc1nnc2c3cc(C)ccc3n(Cc3ccccc3)c2n1,10.3

row,SMILES,"hERG current change (%, negative = inhibition) at 1uM [%]"
1,O=C(CNC(=O)/C(=C\c1ccc(F)cc1)NC(=O)c1ccccc1)OCc1ccccc1,-69
2,CN1C(=O)c2oc3ccccc3c(=O)c2C1c1ccncc1 (stereo not drawn),5.81
3,Cc1cc(C)c(S(=O)(=O)N2CCCCC2CCNC(=O)C(=O)NCCN2CCOCC2)c(C)c1 (stereo not drawn),6.75
4,CCOc1ccccc1CN1CCN(Cc2nc3c(s2)CCCC3)CC1CCO (stereo not drawn),-26.6
5,O=C(OCC(=O)N1CCCCC1)c1cccc(NS(=O)(=O)c2ccccc2)c1,12.4
6,COc1ccc(C(C(O)C(=O)c2c[nH]c3ccccc23)N2CCN(c3ccc(OC)cc3)CC2)cc1 (stereo not drawn),2.28
7,COC(=O)c1[nH]c2ccccc2c1NC(=O)C(C)N1CC(C)OC(C)C1 (stereo not drawn),10.2
8,O=C(c1ccc(Cl)s1)N1CCCC1,6.35
9,Cc1ccccc1C(=O)Nc1ccnn1C1CCN(Cc2cnn(C)c2)CC1,-1.26
10,Cc1ccc(-c2nc3cccnc3o2)cc1NC(=O)COc1ccc(C(C)(C)C)cc1,7.31
11,C[C@@H](C(=O)OCC(=O)NCCc1ccc(S(N)(=O)=O)cc1)N1C(=O)C2CCCCC2C1=O (stereo partly drawn),12
12,COc1cccc(CNn2c(-c3cccc(C)c3)nc3ccccc3c2=O)c1,6.03
13,O=C(CCCN1C(=O)c2ccccc2C1=O)Nc1nncs1,14.9
14,CC(C)CCNC(=O)C1c2ccccc2Oc2ccccc21,-12.1
15,CCOC(=O)C1CCN(C(=O)CCc2c(C)nc3cc(-c4ccc(OC)cc4OC)nn3c2C)CC1,-10.6
16,Cc1cc(Nc2cccc([N+](=O)[O-])c2)c2cccc(C)c2n1.Cl,-73.5
17,CCOC(=O)Cc1csc(NC(=O)CSc2nnnn2-c2ccc(C)c(C)c2)n1,10
18,Cc1cc([N+](=O)[O-])ccc1NC(=O)Nc1ccccc1F,13
19,CC(=O)N1CCN(c2ccc([N+](=O)[O-])c(-n3nc(C)cc3C)c2)CC1,-9.97

row,SMILES,"hERG current change (%, negative = inhibition) at 1uM [%]"
1,OC(CN1C2=NCCN2c2ccccc21)c1ccc(Br)cc1 (stereo not drawn),-63
2,COc1ccccc1-c1noc(CSc2nc(C)cc(=O)[nH]2)n1,19.4
3,COc1ccccc1C(=O)Nc1ccnn1C1CCN(Cc2csc(C(C)=O)c2)CC1,-50.9
4,CCOCCn1c(=O)c2c(nc3n2CC(C)CN3CCc2ccccc2)n(C)c1=O (stereo not drawn),-58.9
5,O=C(OCC(=O)N1CCN(C(=O)c2ccco2)CC1)c1cncc(Br)c1,6.76
6,O=C(CSc1n[nH]c(-c2cccnc2)n1)Nc1ccccc1[N+](=O)[O-],11.9
7,CCCCn1c(CCCNC(=O)CC)nc2ccccc21,-3.85
8,CCOc1ccc(C(=O)N2CCCCCC2)cc1,9.17
9,CCN(CC)c1ccc(/C=N/NC(=S)NC)c(O)c1,4.81
10,O=C(OCc1ccc2c(c1)OCO2)c1ccc(S(=O)(=O)N2CCCC2)cc1,3.44
11,N=c1c(C(=O)NCc2ccccc2)cc2c(=O)n3ccccc3nc2n1CCCN1CCOCC1,-80.7
12,O=C(CN1CCN(Cc2ccc3c(c2)OCO3)CC1)NCC(F)(F)F,11.2
13,O=C(CCCNC(=O)/C(=C/c1ccc(Br)cc1)NC(=O)c1ccccc1)OCc1ccccc1,-2.58
14,CN(C)c1ccc(NS(=O)(=O)c2ccc(Cl)cc2)cc1,6.28
15,COc1ccc(CCN(C)Cc2ccc(OC)c(OCc3ccccc3)c2)cc1OC,-77
16,O=C1NCCc2c1[nH]c1ccccc21,-4.21
17,CCN1CCN(C(=O)/C(=C/c2ccco2)NC(=O)c2ccccc2)CC1,-57.1
18,Cn1c(=O)c2c(nc(NC3CCCCC3)n2CC(=O)C23CC4CC(CC(C4)C2)C3)n(C)c1=O,15.4
19,Cn1c(SCC(=O)NCc2ccco2)nnc1-c1cccs1,8.99
